# How the values were obtained:
# Experiment in all cases: DAPPL (digital affinity profiling via proximity ligation, sequencing); 10 mM Tris-HCl pH 7.5, 50 mM NaCl, 1 mM DTT, 4% glycerol, room temperature, 30 min; GST-TFs on glutathione beads, 16-mer random dsDNA library, 0.1% formaldehyde crosslink after washing; high values mean tight binding
# FEV = target: T1, FEV (Homo sapiens, UniProt Q99581 1-238); details: protein: recombinant; tags: N-terminal GST; dsDNA, one strand shown
# T1 sequence: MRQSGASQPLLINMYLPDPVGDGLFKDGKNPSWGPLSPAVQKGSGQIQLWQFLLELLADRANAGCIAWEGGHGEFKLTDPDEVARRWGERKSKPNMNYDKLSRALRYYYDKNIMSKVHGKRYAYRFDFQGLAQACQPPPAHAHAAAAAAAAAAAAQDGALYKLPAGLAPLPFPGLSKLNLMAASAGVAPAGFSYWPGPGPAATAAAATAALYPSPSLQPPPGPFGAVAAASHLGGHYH
# Method in brief: (§1)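 After expression in yeast as GST fusions, human transcription factors were bound to glutathione beads, DNA-barcoded and mixed with a tag-only sample. The pools were incubated with 200 nmole of a 16-mer random double-stranded DNA library in Tris/NaCl/DTT/glycerol buffer (30 min, room temperature), washed and crosslinked with 0.1% formaldehyde. Proximity ligation with BsaI/T4 ligase ran for 1 h at 37 °C, before PCR amplification and sequencing on an Illumina NextSeq500. Binding signal is a hexamer's read frequency for a factor divided by its frequency for the tag-only sample.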
# ETV5 = ETV5 (Homo sapiens, UniProt P41161 1-510); details: protein: recombinant; tags: N-terminal GST; dsDNA, one strand shown
# Method in brief: as §1
# HSF1 = HSF1 (Homo sapiens, UniProt Q00613 1-529); details: protein: recombinant; tags: N-terminal GST; chain copies: 3; dsDNA, one strand shown
# Method in brief: as §1
# SPIC = target: T2, SPIC (Homo sapiens, UniProt Q8N5J4 1-248); details: protein: recombinant; tags: N-terminal GST; dsDNA, one strand shown
# T2 sequence: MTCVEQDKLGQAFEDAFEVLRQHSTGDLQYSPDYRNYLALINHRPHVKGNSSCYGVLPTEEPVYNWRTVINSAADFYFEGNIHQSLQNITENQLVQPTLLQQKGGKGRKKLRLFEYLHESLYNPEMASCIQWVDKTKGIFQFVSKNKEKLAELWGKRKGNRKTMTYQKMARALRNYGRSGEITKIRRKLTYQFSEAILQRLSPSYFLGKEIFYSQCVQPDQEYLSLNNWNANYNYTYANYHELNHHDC
# Method in brief: as §1
# ELF4 = ELF4 (Homo sapiens, UniProt Q99607 1-663); details: protein: recombinant; tags: N-terminal GST; dsDNA, one strand shown
# Method in brief: as §1
# ELK4 = target: T3, ELK4 (Homo sapiens, UniProt P28324-2 1-405); details: protein: recombinant; tags: N-terminal GST; dsDNA, one strand shown
# T3 sequence: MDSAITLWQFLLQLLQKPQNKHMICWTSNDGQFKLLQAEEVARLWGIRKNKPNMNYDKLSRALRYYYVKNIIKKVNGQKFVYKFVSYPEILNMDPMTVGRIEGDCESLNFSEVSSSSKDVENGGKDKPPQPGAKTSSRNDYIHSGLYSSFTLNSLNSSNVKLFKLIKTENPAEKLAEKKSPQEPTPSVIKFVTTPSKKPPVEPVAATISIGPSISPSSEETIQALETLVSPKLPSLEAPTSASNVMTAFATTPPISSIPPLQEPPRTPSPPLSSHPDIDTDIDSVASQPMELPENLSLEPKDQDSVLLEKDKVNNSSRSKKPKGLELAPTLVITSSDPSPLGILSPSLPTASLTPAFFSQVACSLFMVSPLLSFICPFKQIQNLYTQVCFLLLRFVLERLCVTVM
# Method in brief: as §1
# ETV2 = target: T4, ETV2 (Homo sapiens, UniProt O00321 1-342); details: protein: recombinant; tags: N-terminal GST; dsDNA, one strand shown
# T4 sequence: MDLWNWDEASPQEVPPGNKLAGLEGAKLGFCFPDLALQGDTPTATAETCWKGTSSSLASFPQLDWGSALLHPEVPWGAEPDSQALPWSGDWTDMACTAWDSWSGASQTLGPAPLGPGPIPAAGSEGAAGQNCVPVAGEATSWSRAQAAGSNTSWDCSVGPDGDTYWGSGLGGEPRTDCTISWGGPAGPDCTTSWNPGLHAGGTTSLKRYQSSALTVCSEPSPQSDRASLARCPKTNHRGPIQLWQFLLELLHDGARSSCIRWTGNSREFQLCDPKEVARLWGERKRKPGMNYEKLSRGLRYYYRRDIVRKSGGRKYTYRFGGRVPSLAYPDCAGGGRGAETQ
# Method in brief: as §1
# ELF3 = target: T5, ELF3 (Homo sapiens, UniProt P78545 1-371); details: protein: recombinant; tags: N-terminal GST; dsDNA, one strand shown
# T5 sequence: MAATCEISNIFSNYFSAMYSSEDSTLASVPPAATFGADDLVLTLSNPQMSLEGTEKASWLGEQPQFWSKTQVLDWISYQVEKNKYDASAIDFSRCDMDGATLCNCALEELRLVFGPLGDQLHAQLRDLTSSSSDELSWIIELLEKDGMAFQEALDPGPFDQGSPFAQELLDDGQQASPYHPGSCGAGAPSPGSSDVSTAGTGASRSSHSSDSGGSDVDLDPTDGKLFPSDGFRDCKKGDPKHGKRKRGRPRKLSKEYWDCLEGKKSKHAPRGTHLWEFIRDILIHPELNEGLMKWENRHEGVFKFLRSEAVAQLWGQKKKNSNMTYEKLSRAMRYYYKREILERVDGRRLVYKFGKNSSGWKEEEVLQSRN
# Method in brief: as §1
# CRX = CRX (Homo sapiens, UniProt O43186 1-299); details: protein: recombinant; tags: N-terminal GST; dsDNA, one strand shown
# Method in brief: as §1
# ETV1 = ETV1 (Homo sapiens, UniProt P50549 1-477); details: protein: recombinant; tags: N-terminal GST; dsDNA, one strand shown
# Method in brief: as §1
# Chain of ETV5 (P41161 whole entry): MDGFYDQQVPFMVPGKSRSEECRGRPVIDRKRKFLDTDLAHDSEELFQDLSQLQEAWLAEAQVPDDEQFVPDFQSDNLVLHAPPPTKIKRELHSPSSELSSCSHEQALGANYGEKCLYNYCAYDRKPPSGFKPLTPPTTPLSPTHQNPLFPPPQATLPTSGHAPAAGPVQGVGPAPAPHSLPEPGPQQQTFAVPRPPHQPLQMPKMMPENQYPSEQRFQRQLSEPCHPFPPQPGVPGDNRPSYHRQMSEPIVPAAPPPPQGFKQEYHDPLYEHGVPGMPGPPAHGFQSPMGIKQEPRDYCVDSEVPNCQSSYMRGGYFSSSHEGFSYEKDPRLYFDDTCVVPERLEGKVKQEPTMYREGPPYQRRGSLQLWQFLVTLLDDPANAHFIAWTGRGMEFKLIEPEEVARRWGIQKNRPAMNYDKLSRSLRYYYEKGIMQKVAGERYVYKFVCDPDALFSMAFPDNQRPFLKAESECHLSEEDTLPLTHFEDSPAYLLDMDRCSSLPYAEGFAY
# Chain of ELF4 (Q99607 whole entry): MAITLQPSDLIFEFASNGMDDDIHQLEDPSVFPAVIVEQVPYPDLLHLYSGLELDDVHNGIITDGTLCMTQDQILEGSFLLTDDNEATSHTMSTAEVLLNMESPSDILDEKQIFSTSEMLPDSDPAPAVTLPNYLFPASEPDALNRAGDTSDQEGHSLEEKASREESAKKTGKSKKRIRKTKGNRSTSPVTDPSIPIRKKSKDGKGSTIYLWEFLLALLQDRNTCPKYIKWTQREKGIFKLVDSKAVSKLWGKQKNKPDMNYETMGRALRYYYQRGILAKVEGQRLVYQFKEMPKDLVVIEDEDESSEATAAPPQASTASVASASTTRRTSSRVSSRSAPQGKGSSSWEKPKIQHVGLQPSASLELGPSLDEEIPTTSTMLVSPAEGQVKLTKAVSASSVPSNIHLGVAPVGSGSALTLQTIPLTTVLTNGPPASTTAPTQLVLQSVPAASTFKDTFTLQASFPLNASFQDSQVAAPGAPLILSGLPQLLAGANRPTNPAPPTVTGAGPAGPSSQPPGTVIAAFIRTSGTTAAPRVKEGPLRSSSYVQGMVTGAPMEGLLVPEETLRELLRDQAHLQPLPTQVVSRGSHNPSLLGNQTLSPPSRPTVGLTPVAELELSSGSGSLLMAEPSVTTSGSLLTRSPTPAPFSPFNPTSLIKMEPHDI
# Chain of ETV1 (P50549 whole entry): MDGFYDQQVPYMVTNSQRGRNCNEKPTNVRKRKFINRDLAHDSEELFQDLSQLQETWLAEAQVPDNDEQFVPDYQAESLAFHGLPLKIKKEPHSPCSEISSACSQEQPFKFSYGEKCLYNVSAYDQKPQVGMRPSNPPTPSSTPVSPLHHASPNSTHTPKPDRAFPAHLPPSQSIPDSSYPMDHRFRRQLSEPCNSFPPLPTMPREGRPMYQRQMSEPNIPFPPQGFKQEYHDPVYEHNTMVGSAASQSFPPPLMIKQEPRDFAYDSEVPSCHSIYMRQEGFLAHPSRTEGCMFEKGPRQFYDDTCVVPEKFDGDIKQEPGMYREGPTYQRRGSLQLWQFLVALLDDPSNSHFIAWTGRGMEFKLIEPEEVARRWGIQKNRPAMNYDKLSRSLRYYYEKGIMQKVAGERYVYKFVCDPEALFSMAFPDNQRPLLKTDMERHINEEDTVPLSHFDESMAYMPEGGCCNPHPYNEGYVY
# Chain of HSF1 (Q00613 whole entry): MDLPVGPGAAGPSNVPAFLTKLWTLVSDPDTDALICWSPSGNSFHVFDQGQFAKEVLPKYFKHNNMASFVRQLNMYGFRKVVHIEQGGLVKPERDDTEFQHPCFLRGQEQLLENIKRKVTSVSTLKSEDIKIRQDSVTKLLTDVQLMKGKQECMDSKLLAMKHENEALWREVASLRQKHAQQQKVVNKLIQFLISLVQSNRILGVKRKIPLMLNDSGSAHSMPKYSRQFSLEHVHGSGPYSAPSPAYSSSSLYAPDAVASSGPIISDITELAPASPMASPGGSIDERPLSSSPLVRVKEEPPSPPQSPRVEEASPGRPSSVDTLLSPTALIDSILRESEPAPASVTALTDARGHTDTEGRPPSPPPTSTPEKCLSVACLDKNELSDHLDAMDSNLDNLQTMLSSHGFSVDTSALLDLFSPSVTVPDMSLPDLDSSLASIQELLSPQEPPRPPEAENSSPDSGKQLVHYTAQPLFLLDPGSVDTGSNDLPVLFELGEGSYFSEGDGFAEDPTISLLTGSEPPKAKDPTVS
# Chain of CRX (O43186 whole entry): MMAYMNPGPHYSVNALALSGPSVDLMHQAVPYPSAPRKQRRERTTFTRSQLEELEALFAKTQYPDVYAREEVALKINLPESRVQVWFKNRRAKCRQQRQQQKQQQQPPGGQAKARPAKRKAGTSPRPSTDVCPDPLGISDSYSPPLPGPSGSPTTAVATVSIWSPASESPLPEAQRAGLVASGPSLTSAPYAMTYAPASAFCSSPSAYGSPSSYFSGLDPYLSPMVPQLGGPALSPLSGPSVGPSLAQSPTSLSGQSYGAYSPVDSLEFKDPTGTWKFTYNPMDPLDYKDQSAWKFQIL
sequence,measurement,setting,value
TATTAA,binding signal,FEV,"1.14 fold enrichment (6-mer frequency, TF over GST control)"
same,binding signal,ETV5,"1.13 fold enrichment (6-mer frequency, TF over GST control)"
same,binding signal,HSF1,"1.82 fold enrichment (6-mer frequency, TF over GST control)"
same,binding signal,SPIC,"1.12 fold enrichment (6-mer frequency, TF over GST control)"
same,binding signal,ELF4,"1.16 fold enrichment (6-mer frequency, TF over GST control)"
same,binding signal,ELK4,"1.02 fold enrichment (6-mer frequency, TF over GST control)"
same,binding signal,ETV2,"1.09 fold enrichment (6-mer frequency, TF over GST control)"
same,binding signal,ELF3,"1.06 fold enrichment (6-mer frequency, TF over GST control)"
same,binding signal,CRX,"2.83 fold enrichment (6-mer frequency, TF over GST control)"
same,binding signal,ETV1,"1.14 fold enrichment (6-mer frequency, TF over GST control)"
